Measurements published in publication doi:10.1101/2024.03.05.583629.

Target: pT7_6His-AlfaTag-HOXD13 (human, UniProt P35453 263-343)
Experiment: PADIT-seq
Details: dsDNA, one strand shown

pT7_6His-AlfaTag-HOXD13, sequence (P35453 263-343): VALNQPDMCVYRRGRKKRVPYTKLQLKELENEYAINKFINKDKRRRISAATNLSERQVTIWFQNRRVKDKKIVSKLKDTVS

Row | Sequence | binding signal
1 | CTCGAGGATATCAAGATCTGGCCTCGGCTACGTAAAAGGAACCTCTAGCTAGCCGACTCACTATAGGGATAATCGCCCTGAGCAAAGACC | 0.743 ± 0.0961 log2FC
2 | CTCGAGGATATCAAGATCTGGCCTCGGCGTTTTATATGGAACCTCTAGCTAGCCGACTCACTATAGGGATAATCGCCCTGAGCAAAGACC | 3.04 ± 0.0717 log2FC
3 | CTCGAGGATATCAAGATCTGGCCTCGGCGTTTTATTTGGAACCTCTAGCTAGCCGACTCACTATAGGGATAATCGCCCTGAGCAAAGACC | 2.98 ± 0.0869 log2FC
4 | CTCGAGGATATCAAGATCTGGCCTCGGCGGACTAAAAGGAACCTCTAGCTAGCCGACTCACTATAGGGATAATCGCCCTGAGCAAAGACC | -0.896 ± 0.106 log2FC
5 | CTCGAGGATATCAAGATCTGGCCTCGGCATGCTAAAAGGAACCTCTAGCTAGCCGACTCACTATAGGGATAATCGCCCTGAGCAAAGACC | 0.0523 ± 0.0889 log2FC
6 | CTCGAGGATATCAAGATCTGGCCTCGGCGCGCTTGCGGGAACCTCTAGCTAGCCGACTCACTATAGGGATAATCGCCCTGAGCAAAGACC | -0.651 ± 0.137 log2FC
7 | CTCGAGGATATCAAGATCTGGCCTCGGCATACTAAAAGGAACCTCTAGCTAGCCGACTCACTATAGGGATAATCGCCCTGAGCAAAGACC | 0.619 ± 0.0967 log2FC
8 | CTCGAGGATATCAAGATCTGGCCTCGGCTTTTTATTAGGAACCTCTAGCTAGCCGACTCACTATAGGGATAATCGCCCTGAGCAAAGACC | 3.3 ± 0.0796 log2FC
9 | CTCGAGGATATCAAGATCTGGCCTCGGCTTTTTAGCCGGAACCTCTAGCTAGCCGACTCACTATAGGGATAATCGCCCTGAGCAAAGACC | -0.442 ± 0.12 log2FC
10 | CTCGAGGATATCAAGATCTGGCCTCGGCGCATTAAAAGGAACCTCTAGCTAGCCGACTCACTATAGGGATAATCGCCCTGAGCAAAGACC | 1.77 ± 0.0683 log2FC
11 | CTCGAGGATATCAAGATCTGGCCTCGGCAAGCTAAAAGGAACCTCTAGCTAGCCGACTCACTATAGGGATAATCGCCCTGAGCAAAGACC | -0.784 ± 0.107 log2FC
12 | CTCGAGGATATCAAGATCTGGCCTCGGCTAAATAAAAGGAACCTCTAGCTAGCCGACTCACTATAGGGATAATCGCCCTGAGCAAAGACC | 1.68 ± 0.0988 log2FC
13 | CTCGAGGATATCAAGATCTGGCCTCGGCCGCCCAACTGGAACCTCTAGCTAGCCGACTCACTATAGGGATAATCGCCCTGAGCAAAGACC | -1.02 ± 0.119 log2FC
14 | CTCGAGGATATCAAGATCTGGCCTCGGCAATCTAAAAGGAACCTCTAGCTAGCCGACTCACTATAGGGATAATCGCCCTGAGCAAAGACC | -0.296 ± 0.111 log2FC
15 | CTCGAGGATATCAAGATCTGGCCTCGGCGTTTTAATGGGAACCTCTAGCTAGCCGACTCACTATAGGGATAATCGCCCTGAGCAAAGACC | 2.46 ± 0.0744 log2FC
16 | CTCGAGGATATCAAGATCTGGCCTCGGCATCATAAAAGGAACCTCTAGCTAGCCGACTCACTATAGGGATAATCGCCCTGAGCAAAGACC | 2.56 ± 0.0828 log2FC
17 | CTCGAGGATATCAAGATCTGGCCTCGGCCGCATAAAAGGAACCTCTAGCTAGCCGACTCACTATAGGGATAATCGCCCTGAGCAAAGACC | 1.46 ± 0.0793 log2FC
18 | CTCGAGGATATCAAGATCTGGCCTCGGCGATATAAAAGGAACCTCTAGCTAGCCGACTCACTATAGGGATAATCGCCCTGAGCAAAGACC | 1.99 ± 0.0693 log2FC
19 | CTCGAGGATATCAAGATCTGGCCTCGGCTTAATAAAAGGAACCTCTAGCTAGCCGACTCACTATAGGGATAATCGCCCTGAGCAAAGACC | 2.67 ± 0.0794 log2FC
20 | CTCGAGGATATCAAGATCTGGCCTCGGCGTTTTATAAGGAACCTCTAGCTAGCCGACTCACTATAGGGATAATCGCCCTGAGCAAAGACC | 3.26 ± 0.0829 log2FC
21 | CTCGAGGATATCAAGATCTGGCCTCGGCTCTCTAAAAGGAACCTCTAGCTAGCCGACTCACTATAGGGATAATCGCCCTGAGCAAAGACC | 0.412 ± 0.105 log2FC
22 | CTCGAGGATATCAAGATCTGGCCTCGGCTGTCCACGCGGAACCTCTAGCTAGCCGACTCACTATAGGGATAATCGCCCTGAGCAAAGACC | -0.737 ± 0.124 log2FC
23 | CTCGAGGATATCAAGATCTGGCCTCGGCGGATTAAAAGGAACCTCTAGCTAGCCGACTCACTATAGGGATAATCGCCCTGAGCAAAGACC | 1.17 ± 0.076 log2FC
24 | CTCGAGGATATCAAGATCTGGCCTCGGCGCTTTAAAAGGAACCTCTAGCTAGCCGACTCACTATAGGGATAATCGCCCTGAGCAAAGACC | 1.94 ± 0.0663 log2FC
25 | CTCGAGGATATCAAGATCTGGCCTCGGCGTTTTAGGTGGAACCTCTAGCTAGCCGACTCACTATAGGGATAATCGCCCTGAGCAAAGACC | -0.0193 ± 0.12 log2FC
26 | CTCGAGGATATCAAGATCTGGCCTCGGCCTGTTAAAAGGAACCTCTAGCTAGCCGACTCACTATAGGGATAATCGCCCTGAGCAAAGACC | 2.25 ± 0.0806 log2FC
